Bioassay records as filed in PubChem BioAssay.
Hits are enriched below; roughly 19% of the tested compounds scored in any of these assays.
HepG2 tox: counter-screen for TGF-b inhibitors: cytotoxicity in HepG2 cells; HepG2 CAGA-GFP viability, ATP luminescence, 18 h; Potency, µM (titrated, usually from 46.1 µM), inactives show at the highest dose activity change, negative = cytotoxicity, hits mostly cytotoxic; hit rate 0.76% among 410,000; AID 588856; note: potency is the fitted concentration of half-maximal effect
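HepG2 CAGA-GFP cells (1000/well, DMEM with 1% FBS) received compound, then TGF-beta at 500 pg/mL final, and were incubated 18 hours at 37 degrees C. Viability was read by CellTiter-Glo luminescence. Media-only wells were set as complete cell-killing and DMSO as no toxicity.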
TDP1 cell CPT: growth inhibition of DT40 Tdp1-/-;hTDP1 cells with camptothecin (screen for TDP1 inhibitors); Potency, µM (highest dose often 46.2 µM), inactives show at the top dose activity change, negative = growth inhibition, usual class: inhibitors; AID 686979; chicken DT40 Tdp1-/-;hTDP1 cells + 20 nM CPT, ATP luminescence, 48 h; hit rate 12% among 420,000; note: potency is the fitted concentration of half-maximal effect; % is set by controls: 0 for no effect and ±100 for the full control effect; nearly all actives have a fitted effect of over 55% in size
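Cell growth measured by CellTiter-Glo luminescence after a minimum 48 h, 37 C compound exposure with 20 nM CPT in Tdp1-knockout DT40 cells stably expressing hTDP1, seeded 400/well; qHTS titration format.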
TDP1 block: inhibitors of human tyrosyl-DNA phosphodiesterase TDP1; Q9NUW8; recombinant TDP1, AlphaScreen DNA substrate cleavage; Potency, µM (doses to about 130 µM), without a hit: at the highest dose activity change, negative = inhibition, most hits filed as inhibitors; hit rate 0.28% among 350,000; note: potency is the fitted concentration of half-maximal effect; % is set by controls: 0 for no effect and ±100 for the full control effect; nearly all actives have a fitted effect of over 40% in size
Target sequence (Q9NUW8 whole entry, looked up): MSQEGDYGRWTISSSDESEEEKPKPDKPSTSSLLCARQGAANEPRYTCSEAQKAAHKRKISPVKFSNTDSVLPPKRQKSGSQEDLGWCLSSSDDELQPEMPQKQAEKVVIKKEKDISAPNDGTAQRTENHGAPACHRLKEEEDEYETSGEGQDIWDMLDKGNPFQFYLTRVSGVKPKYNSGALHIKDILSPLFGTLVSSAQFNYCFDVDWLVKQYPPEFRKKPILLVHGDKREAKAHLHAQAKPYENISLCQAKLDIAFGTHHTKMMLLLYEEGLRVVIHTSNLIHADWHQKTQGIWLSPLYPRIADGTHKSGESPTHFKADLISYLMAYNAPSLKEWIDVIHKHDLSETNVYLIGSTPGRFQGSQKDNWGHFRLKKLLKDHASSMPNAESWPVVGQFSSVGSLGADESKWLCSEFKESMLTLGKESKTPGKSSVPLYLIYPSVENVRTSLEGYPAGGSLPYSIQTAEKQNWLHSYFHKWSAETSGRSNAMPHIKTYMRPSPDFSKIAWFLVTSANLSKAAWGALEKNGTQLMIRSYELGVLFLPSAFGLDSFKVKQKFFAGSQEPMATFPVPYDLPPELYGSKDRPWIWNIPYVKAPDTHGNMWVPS
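Signal: AlphaScreen proximity between streptavidin donor and anti-FITC acceptor beads on intact substrate. Reaction: Tdp1 1 nM, substrate 15 nM final, 5 min RT after 15 min compound preincubation.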
TGFb SMAD3 inh: blocks TGF-b signaling | HepG2 CAGA-GFP TGF-b/SMAD3 reporter, GFP fluorescence, 18 h; TGF-beta stimulated, 500 pg/mL final | Potency, µM (doses to about 46.1 µM), inactives show top-dose activity, negative = inhibition, usual class: inhibitors | hit rate 1.2% among 410,000 | AID 588855; note: potency is the fitted concentration of half-maximal effect; % is set by controls: 0 for no effect and ±100 for the full control effect; nearly all actives have a fitted effect of over 65% in size
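Inhibition of TGF-beta-driven CAGA-GFP reporter expression in HEPG2 cells is measured by cellular GFP fluorescence after 18 h stimulation with 500 pg/mL recombinant TGF-beta in 1% FBS medium at 37 degrees C.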
TDP1 cell noCPT: qHTS for Inhibitors of human tyrosyl-DNA phosphodiesterase 1 (TDP1): qHTS in cells in absence of CPT. Potency, µM (titrated, usually from 46.2 µM), for the others: at the top dose activity change, negative = growth inhibition, usual class: inhibitors. DT40 Tdp1-/- hTDP1 cells, no CPT, ATP luminescence, 48 h. hit rate 15% among 420,000. AID 686978, 2013; note: potency is the fitted concentration of half-maximal effect; % is set by controls: 0 for no effect and ±100 for the full control effect; nearly all actives have a fitted effect of over 55% in size
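No-CPT arm: Tdp1-/-;hTDP1 DT40 cells (400/well) plus compounds, incubated ≥48 hr at 37 °C. Readout CellTiter-Glo luminescence.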
IL-1B inflam inh: inflammasome signaling inhibition, IL-1 beta readout; THP-1 LPS/ATP IL-1B secretion, AlphaLISA, 16 h; stronger effect = lower value; activity change, % at 57.5 µM; hit rate 4.7% among 360,000; AID 743279; in the data active = activity change below about -50%; inconclusive = mostly about -30% to -49%; note: % is set by controls: 0 for no effect and ±100 for the full control effect
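Secreted IL-1B measured by AlphaLISA bead assay after 16 h compound exposure of THP-1 cells; compounds (final up to 57.5 uM) added 1 h before LPS (250 ng/mL) and ATP (1.25 mM) stimulation; lower signal means less secretion.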
* hit, by the source's call; ? = inconclusive; nt = not tested or not shown; [ ] = remark or other dose. Unless noted, calls come from the whole dose curve; as a rule, active = well fitted curve in the direction sought with a large enough effect; inconclusive = small, poorly fitted or top-dose-only effect, or another doubt; inactive = no such curve, though single readings can be large; an effect the other way counts as inactive or inconclusive.

SMILES	HepG2 tox	TDP1 cell CPT	TDP1 block	TGFb SMAD3 inh	TDP1 cell noCPT	IL-1B inflam inh
Cc1ccc(-n2c(=O)c3c(c4cc(C)ccc4n3C)n(CC(=O)Nc3cc(C)cc(C)c3)c2=O)cc1	-3%	1%	3%	5%	-14%	nt
COC(=O)CCC[N+](C)(C)C	nt	-2%	nt	nt	-11%	nt
COc1ccccc1NC(=O)CN1CCN(CC(=O)Nc2ccc(C)c(F)c2)CC1	-6%	16µM*	nt	-13%	16µM*	-8
Cc1ccc(S(=O)(=O)N2[C@@H](Cc3ccccc3)CO[C@H]2CC(=O)c2ccc(F)cc2)cc1	nt	23µM*	nt	nt	?	-14
O=C(NCC(c1ccco1)N1CCCCC1)c1ccc([N+](=O)[O-])s1 (stereo not given)	-63%	18µM*	0%	16µM*	23µM*	-15
Cc1ccc(C(C)(C)C)c(OCC(=O)NCCc2nc3ccccc3[nH]2)c1	-42%	13µM*	-1%[2.28 µM]	?	7.3µM*	nt
COC(=O)c1ccc(COc2ccc(/C=N/Nc3cccc(C(=O)O)c3)cc2)cc1	-31%	-21%	40µM*	-6%	9%	0
CC(C)(C)CC(C)(C)NC(=S)NC1CCN(Cc2ccccc2)CC1	-46%	5.2µM*	-8%	?	4.6µM*	-104*
Cc1noc(C)c1-c1ccc(C(=O)NCc2ccc(Cl)cc2)c2occc12	-43%	?	nt	-4%	?	?
Cc1nnc(N=c2ssnc2Cl)o1	-40%	1µM*	-4%	2.5µM*	1µM*	-15
CS(=O)(=O)c1ccc2nc(NC(=O)Nc3ccc(Cl)c(Cl)c3)sc2c1	-5%	?	-2%	-8%	9.2µM*	0
Cc1cc(C(C)(C)C)cc(C)c1CCNC(=O)c1c(C)noc1C	-1%	29µM*	9%	-10%	26µM*	-5
COc1cc(NC(=O)Cc2cccc3ccccc23)c(C(=O)O)cc1OC	13%	-15%	nt	7%	18%	11
Cc1ccc(C)c(N2CCN(C(C(=O)NC3CCCC3)c3ccco3)CC2)c1 (stereo not given)	nt	?	nt	nt	12µM*	-55*
CCCC(=O)N(c1ccc2oc(C)c(C(C)=O)c2c1)S(=O)(=O)c1ccc(C(=O)O)cc1	0%	-12%	-6%	?	?	8
Cn1cc(-c2coc3c(C(=O)NCc4cccnc4)cccc23)cn1	1%	?	nt	0%	23µM*	-4
COc1cc(NC(=O)c2cccs2)ccc1NC(=O)c1cc2ccccc2o1	-4%	?	3%	0%	12µM*	-13
CC(C)C[C@@]12C(=O)N(c3cccc(Br)c3)C(=O)N1[C@H](c1ccc(F)cc1)[C@@H]1C(=O)N(C3CCCCC3)C(=O)[C@@H]12	1%	1%	1%	0%	-17%	-23
CCCCNCc1cc(Br)c(OCC(=O)NCc2ccccc2)c(OC)c1	-16%	-19%	0%	0%	?	-26
COc1ccccc1NC(=O)CN1CCN(CC(=O)Nc2ccc(F)c(F)c2)CC1	-54%	?	5%	6.3µM*	?	nt
Cc1ccc(SCCC(=O)OC(C)C(=O)Nc2ccccc2)cc1 (stereo not given)	-20%	?	-6%[0.505 µM]	?	?	11
C[n+]1ccc(/C=C/c2ccc(C=S)cc2)c2ccccc21	-39%	4µM*	nt	1%	3.2µM*	nt
O=c1c(-c2ccc(F)cc2)nc2cnc(N3CCOCC3)nc2n1C[C@H]1CCCO1	nt	-6%	nt	nt	-2%	nt
Cc1cccc(-c2nc3scc(CCNS(=O)(=O)c4ccc(F)cc4C)n3n2)c1	-33%	?	0%	11µM*	16µM*	nt
COc1cccc(C(=O)Nc2ccc(NC(=O)c3cc4ccccc4o3)c(OC)c2)c1	-57%	-24%	nt	?	-17%	0
SMILES	HepG2 tox	TDP1 cell CPT	TDP1 block	TGFb SMAD3 inh	TDP1 cell noCPT	IL-1B inflam inh
CCn1c(SC(=O)NC2CCCCC2)nnc1-c1cccs1	-4%	21µM*	?	0%	23µM*	-20
CC(=O)c1ccc(OCCCC(=O)Nc2cc(S(=O)(=O)N(C)C)ccc2C)cc1	-14%	-12%	1%	0%	-21%	10
CCOc1ccccc1CC1C(=O)Nc2ccc(Br)cc21 (stereo not given)	-38%	?	4%	?	?	nt
Fc1ccccc1COc1ccccc1/C=N/Nc1nc(N2CCCC2)nc(N2CCCC2)n1	11%	?	5%	10%	21µM*	4
Cc1cc(C)cc(OCC(=O)OCc2cc([N+](=O)[O-])cc3c2OCOC3)c1	4%	14%	0%	32%	4%	11
CCOC(=O)c1cc2c(OC)c(OC)ccc2c2[nH]cc(C#N)c(=O)c12	-17%	-29%	nt	11%	?	-8
CC(C)c1ccc(CN(C(=O)c2cccs2)C2CCS(=O)(=O)C2)cc1 (stereo not given)	0%	?	-6%	12%	?	-10
CC(C)c1ccc(NC(=O)CCS(=O)(=O)c2ccc(Br)s2)cc1	-42%	18µM*	-5%	?	16µM*	nt
Cc1ccccc1C(=O)NC(=S)Nc1ccccc1C(=O)O	-3%	-13%	-5%	-14%	-6%	18
Cc1ccc(NC(=O)c2cc3ccccc3cc2O)cc1	-42%	16µM*	nt	?	?	-9
Cc1cc(OCCn2cc(C(=O)c3cccs3)c3ccccc32)ccc1Cl	-1%	16µM*	-3%	-18%	16µM*	nt
CCOC(=O)c1c(C)[nH]c(C)c1S(=O)(=O)N(C)CC(=O)Nc1cccc(C(F)(F)F)c1	-20%	?	3%	?	-17%	nt
CCC(CC)C(=O)c1c[nH]c(C(=O)NCc2ccccc2OC)c1	-9%	21µM*	nt	4%	?	-12
Cc1cccc(CNC(=O)c2cnn(-c3nccc(-c4cc5ccccc5o4)n3)c2C2CC2)n1	nt	-1%[9.04 µM]	nt	nt	?	nt
COc1ccc(NC(=O)c2csnn2)cc1Cl	-14%	?	-4%	nt	?	nt
